Measurements taken from the OligoGym collection.

biological target: C2orf57; test: pooled miR-30 sensor sort-seq; sequence = guide strand; conditions: shRNA
Also: reference of the scale not given here.

| Sequence | sensor-assay potency score (higher = more potent) |
| --- | --- |
| TTCTGGAACAACTGCACTCTTG | -1.11 |
| AAAACCACTAGACTCTGACTTG | -0.273 |
| TCTCTCAGGAACACTCGCCATT | -1.27 |
| TAAAGCTTCAGCTTCAGGGTGT | 0.632 |

biological target: C2orf70; test: as above; conditions: shRNA

| Sequence | sensor-assay potency score (higher = more potent) |
| --- | --- |
| TTGTCTTGATAGTACTTCCGAT | -0.575 |
| TTCGTAAGCTCTGTGGAGCGAT | -0.412 |
| TTGAACTCGGTCAGTAGGGTGC | -0.0549 |
| TGTCTTGATAGTACTTCCGATG | -1.09 |
| TAGCAGTCTCTCTTTTTCCGCT | -0.538 |
| TAAAAGGTGCCACTTCTTCTTT | -0.951 |
| TAGGTCTTCAGGTTCTCGGGGG | 0.319 |
| TACTTGAGGGTGGTGGTGCCGT | -0.758 |
| TTGATAGTACTTCCGATGCTGC | -0.858 |
| TAGAAATTCGTAAGCTCTGTGG | -0.326 |
| TTGGTGGAGAAGATGGTGGGGA | 0.218 |
| TAGTCTTAAAAGGTGCCACTTC | -0.307 |
